Results reported in PubChem BioAssay AID1159580 (chemical genetic matrix, 2015).
Screen size: about 5,500 compounds; about 2,000 (36%) were called active. Roughly 18% stayed inconclusive and do not appear here. Cut-off read from the data, not from the text of the source: active = normalized growth mostly below about 0.91 (no sharp cut-off); inconclusive = no clear call, values can overlap the other calls; inactive = mostly above about 0.92. The list shows a part of the results.

Assay: chemical genetic growth profiling, strain panel (AID 1159580);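 note: tested at 20 µM; growth read once vehicle control cultures reached saturation at 30 °C; 1 = growth at the plate median or of vehicle wells; lower values mean less growth of the strain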
Conditions: growth OD

Measured: normalized growth

COc1ccc(OC)c(C(O)CNC(=O)CN)c1 (stereo not given)
inactive: S. cerevisiae deletion strains, locus YKL009W, strain mrt4, hits give low values 0.969 | S. cerevisiae deletion strains, locus YKL068W, hits give low values 0.985 | S. cerevisiae deletion strains, locus YKL085W, strain MDH1 (second series), hits give low values 0.984 | S. cerevisiae deletion strains, locus YKL085W, strain MDH1, hits give low values 0.984 | S. cerevisiae deletion strains, locus YKL160W, strain elf1, hits give low values 1 | S. cerevisiae deletion strains, locus YKL190W, strain CNB1, hits give low values 0.984 | S. cerevisiae deletion strains, locus YKR001C, strain vps1, hits give low values 0.96 | S. cerevisiae deletion strains, locus YKR026C, strain gcn3, hits give low values 1.01 | S. cerevisiae deletion strains, locus YKR091W, strain srl3, hits give low values 0.996 | S. cerevisiae deletion strains, locus YLL001W, strain dnm1, hits give low values 1.01 | S. cerevisiae deletion strains, locus YLL026W, hits give low values 0.999 | S. cerevisiae deletion strains, locus YLL041C, strain sdh2, hits give low values 0.995 | S. cerevisiae deletion strains, locus YLR027C, strain aat2, hits give low values 1 | S. cerevisiae deletion strains, locus YLR039C, strain RIC1, hits give low values 0.966 | S. cerevisiae deletion strains, locus YLR058C, strain SHM2, hits give low values 0.976 | S. cerevisiae deletion strains, locus YLR102C, strain apc9, hits give low values 0.982 | S. cerevisiae deletion strains, locus YLR113W, strain HOG1, hits give low values 1.05 | S. cerevisiae deletion strains, locus YLR221C, strain rsa3, hits give low values 1 | S. cerevisiae deletion strains, locus YLR258W, strain gsy2, hits give low values 1 | S. cerevisiae deletion strains, locus YLR262C, strain YPT6 (second series), hits give low values 1.01 | S. cerevisiae deletion strains, locus YLR262C, strain YPT6, hits give low values 0.956 | S. cerevisiae deletion strains, locus YLR268W, strain sec22, hits give low values 0.996 | S. cerevisiae deletion strains, locus YLR320W, strain mms22, hits give low values 1.03 | S. cerevisiae deletion strains, locus YLR330W, strain CHS5, hits give low values 1 | S. cerevisiae deletion strains, locus YLR342W, strain FKS1 (second series), hits give low values 1.04 | S. cerevisiae deletion strains, locus YLR342W, strain FKS1, hits give low values 1.01 | S. cerevisiae deletion strains, locus YLR357W, strain rsc2, hits give low values 1.02 | S. cerevisiae deletion strains, locus YLR370C, strain arc18, hits give low values 1 | S. cerevisiae deletion strains, locus YLR371W, strain rom2, hits give low values 0.974 | S. cerevisiae deletion strains, locus YLR384C, strain iki3, hits give low values 1.02 | S. cerevisiae deletion strains, locus YLR418C, strain cdc73, hits give low values 0.973 | S. cerevisiae deletion strains, locus YML016C, strain PPZ1, hits give low values 0.99 | S. cerevisiae deletion strains, locus YML032C, strain rad52, hits give low values 0.959 | S. cerevisiae deletion strains, locus YML120C, strain ndi1, hits give low values 0.993 | S. cerevisiae deletion strains, locus YML124C, strain tub3, hits give low values 0.981 | S. cerevisiae deletion strains, locus YMR058W, strain fet3, hits give low values 1 | S. cerevisiae deletion strains, locus YMR078C, strain ctf18, hits give low values 0.976 | S. cerevisiae deletion strains, locus YMR125W, strain sto1, hits give low values 1 | S. cerevisiae deletion strains, locus YMR129W, hits give low values 1 | S. cerevisiae deletion strains, locus YMR205C, strain PFK2, hits give low values 1.02 | S. cerevisiae deletion strains, locus YMR223W, strain ubp8, hits give low values 0.993 | S. cerevisiae deletion strains, locus YMR231W, strain pep5, hits give low values 1.02 | S. cerevisiae deletion strains, locus YMR263W, strain SAP30, hits give low values 0.988 | S. cerevisiae deletion strains, locus YMR307W, strain GAS1, hits give low values 1.05 | S. cerevisiae deletion strains, locus YNL067W, strain RPL9B, hits give low values 0.971 | S. cerevisiae deletion strains, locus YNL071W, strain lat1, hits give low values 0.99 | S. cerevisiae deletion strains, locus YNL128W, strain TEP1, hits give low values 0.983 | S. cerevisiae deletion strains, locus YNL153C, strain GIM3, hits give low values 0.961 | S. cerevisiae deletion strains, locus YNL183C, strain NPR1, hits give low values 1 | S. cerevisiae deletion strains, locus YNL209W, strain ssb2, hits give low values 0.998 | S. cerevisiae deletion strains, locus YNL233W, strain BNI4, hits give low values 1.01 | S. cerevisiae deletion strains, locus YNL248C, strain rpa49, hits give low values 0.998 | S. cerevisiae deletion strains, locus YNL250W, strain rad50, hits give low values 0.968 | S. cerevisiae deletion strains, locus YNL271C, strain bni1, hits give low values 0.982 | S. cerevisiae deletion strains, locus YNL298W, strain CLA4, hits give low values 0.986 | S. cerevisiae deletion strains, locus YNL307C, strain MCK1, hits give low values 0.96 | S. cerevisiae deletion strains, locus YNL322C, strain KRE1 (second series), hits give low values 0.997 | S. cerevisiae deletion strains, locus YNL322C, strain KRE1, hits give low values 0.989 | S. cerevisiae deletion strains, locus YNR049C, strain mso1, hits give low values 1 | S. cerevisiae deletion strains, locus YNR052C, strain pop2, hits give low values 0.973 | S. cerevisiae deletion strains, locus YOL006C, strain TOP1, hits give low values 0.933 | S. cerevisiae deletion strains, locus YOL012C, strain htz1 0.916 | S. cerevisiae deletion strains, locus YOL147C, strain pex11, hits give low values 0.982 | S. cerevisiae deletion strains, locus YOR001W, strain rrp6, hits give low values 0.996 | S. cerevisiae deletion strains, locus YOR061W, strain CKA2, hits give low values 0.967 | S. cerevisiae deletion strains, locus YOR069W, strain VPS5, hits give low values 0.995 | S. cerevisiae deletion strains, locus YOR070C, strain gyp1, hits give low values 0.997 | S. cerevisiae deletion strains, locus YOR080W, strain dia2, hits give low values 1.01 | S. cerevisiae deletion strains, locus YOR083W, strain WHI5, hits give low values 1.01 | S. cerevisiae deletion strains, locus YOR106W, strain vam3, hits give low values 1.02 | S. cerevisiae deletion strains, locus YOR136W, strain idh2, hits give low values 0.977 | S. cerevisiae deletion strains, locus YOR144C, strain elg1, hits give low values 0.99 | S. cerevisiae deletion strains, locus YOR184W, strain ser1, hits give low values 0.97 | S. cerevisiae deletion strains, locus YOR231W, strain MKK1, hits give low values 1.05 | S. cerevisiae deletion strains, locus YOR265W, strain rbl2, hits give low values 0.998 | S. cerevisiae deletion strains, locus YOR270C, strain vph1, hits give low values 1.03 | S. cerevisiae deletion strains, locus YOR290C, strain snf2, hits give low values 0.997 | S. cerevisiae deletion strains, locus YOR316C, strain cot1, hits give low values 0.96 | S. cerevisiae deletion strains, locus YPL051W, strain arl3, hits give low values 1 | S. cerevisiae deletion strains, locus YPL055C, strain LGE1, hits give low values 0.94 | S. cerevisiae deletion strains, locus YPL078C, strain atp4, hits give low values 1.01 | S. cerevisiae deletion strains, locus YPL106C, strain sse1, hits give low values 1.01 | S. cerevisiae deletion strains, locus YPL240C, strain hsp82, hits give low values 0.997 | S. cerevisiae deletion strains, locus YPL256C, strain CLN2, hits give low values 1.01 | S. cerevisiae deletion strains, locus YPR119W, strain clb2, hits give low values 0.985 | S. cerevisiae deletion strains, locus YPR141C, strain kar3, hits give low values 0.966 | S. cerevisiae deletion strains, locus YPR163C, strain tif3, hits give low values 0.983 | S. cerevisiae deletion strains, locus YPR167C, strain met16, hits give low values 0.98 | S. cerevisiae deletion strains, strain wtn01, hits give low values 1.01 | S. cerevisiae strains, strain wild type, hits give low values 0.977
